AI-2 QS modul: Vibrio harveyi AI-2 quorum sensing modulators, primary screen, JMH597 strain, luminescence/OD600 ratio; Vibrio harveyi JMH597 AI-2 luminescence/OD600 ratio, 9 h; hits give low values; strain lacks LuxN and CqsS sensors; 0 = neutral-control median; activity change, % at 7.5 µM; actives 0.4% (n = 300,000); AID 2094, 2009; in the data active means activity change below about -75%, passing the limit was not always enough; inconclusive means no clear call, values can overlap the other calls;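 further: luminescence divided by OD600 gain over 9 h not by final OD600 alone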
V-ATPase pH: regulators of yeast V-ATPase proton pumping, primary screen, pHLuorin cytosolic pH fluorescence | S. cerevisiae | response, % at 10 µM | actives 0.37% (n = 350,000); in the data active means response mostly above about 7.3%, no sharp cut-off; inactive means mostly below about 5.4%; further: actives read high
Efflux pump inh: inhibitors of Candida efflux pumps in yeast, primary screen, S. cerevisiae, Nile Red, multiplex; actives 0.44% (n = 330,000); S. cerevisiae Candida pump triplex; inhibition, % at 10 µM;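 active means plate passing quality check with inhibition over a set limit, or well fluorescence over plate mean plus 4 SD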;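 further: Nile Red retained in pooled yeast measured as flow cytometry median fluorescence; 0% = buffer negative control and 100% = Enniatin B positive control; higher means more Nile Red kept so more efflux inhibition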
ATG4B inhibitor: ATG4B protease inhibitors, primary screen, biochemical, fluorescence, uHTS. ATG4B cleavage of LC3-PLA2, NBD-HPC fluorescence, 1 h. inhibition, % at 8.33 µM. actives 0.51% (n = 340,000). AID 504462, 2011; in the data active means inhibition above about 40%
Target sequence (Q9Y4P1 whole entry, looked up): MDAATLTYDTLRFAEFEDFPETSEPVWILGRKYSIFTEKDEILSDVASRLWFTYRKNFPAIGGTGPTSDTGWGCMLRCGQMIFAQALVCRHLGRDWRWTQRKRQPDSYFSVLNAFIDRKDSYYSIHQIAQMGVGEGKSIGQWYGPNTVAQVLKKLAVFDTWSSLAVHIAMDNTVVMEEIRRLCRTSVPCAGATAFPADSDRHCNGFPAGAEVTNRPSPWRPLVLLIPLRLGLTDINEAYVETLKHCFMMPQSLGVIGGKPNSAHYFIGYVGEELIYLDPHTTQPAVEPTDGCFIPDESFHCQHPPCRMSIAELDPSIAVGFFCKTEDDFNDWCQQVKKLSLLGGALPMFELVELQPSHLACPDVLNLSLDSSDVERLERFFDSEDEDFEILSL
SUMO Mot1 rescue: yeast Mot1-301 growth rescue at high temperature, primary screen, SUMOylation pathway inhibitor project, S. cerevisiae, ATP luminescence, 38.5C; S. cerevisiae Mot1-301 growth rescue; percent above DMSO median, 100 means doubled; actives 1% (n = 320,000); growth rescue, % at 18.8 µM;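 active means every valid replicate shows activation above 250% relative to neutral control wells; inactive means the rest, any valid replicate at or below 250%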;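 further: OY570 slx delta 5 strain wells were the positive control but not used for scaling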
JMH597 growth rt: Vibrio harveyi growth inhibition, confirmation, counter-screen for AI-2 quorum sensing project, JMH597 strain, OD600 absorbance | growth inhibition, % at 7.5 µM | 9 h; lacks LuxN and CqsS sensors | shares compounds with AI-2 QS modul | actives 1% (n = 750);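 active means every replicate shows growth inhibition above 50%; inconclusive means at least half, but not all, replicates pass that cutoff; inactive means fewer than half of replicates pass it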
BB721 lum counter: luminescence inhibition in constitutive-on V. harveyi, confirmation, counter-screen for LuxS inhibitor project, strain BB721, luminescence readout | Vibrio harveyi BB721 luminescence, 9 h | AID 2727, 2010 | inhibition, % at 7.5 µM | actives 95% (n = 750) | shares compounds with AI-2 QS modul;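 active means inhibition above about 80% in every replicate, not just on average, limit read from the data; inconclusive means at least half of replicates past the limit, but not all; inactive means fewer than half of replicates past the limit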
BB721 growth rt: growth inhibition of V. harveyi BB721, confirmation, cytotoxicity control for AI-2 quorum sensing inhibitors, strain BB721, absorbance OD600 | shares compounds with AI-2 QS modul | Vibrio harveyi BB721 growth, 9 h | growth inhibition, % at 7.5 µM | actives 3% (n = 750);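 active means every replicate shows growth inhibition above 50%; inconclusive means at least half but not all replicates above 50% inhibition; inactive means under half of replicates above 50% inhibition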
AI-2 QS JMH597: Vibrio harveyi AI-2 signaling luminescence modulation – JMH597 strain, confirmation; shares compounds with AI-2 QS modul; Vibrio harveyi JMH597 AI-2 quorum sensing luminescence, 9 h; luxN and CqsS knockout, AI-2 only; inhibition, % at 7.5 µM; actives 97% (n = 750);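 active means every replicate shows more than 75% inhibition of signal versus neutral control wells; inconclusive means half to three quarters of replicates exceed 75% inhibition; inactive means fewer than half of replicates exceed 75% inhibition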
* hit, by the source's call; i = inactive; ? = inconclusive; nt = no result shown. A selection: hits, their analogues and other compounds. The true share with any hit is near 2.5%.

SMILES	AI-2 QS modul	V-ATPase pH	Efflux pump inh	ATG4B inhibitor	SUMO Mot1 rescue	JMH597 growth rt	BB721 lum counter	BB721 growth rt	AI-2 QS JMH597
Cc1ccc(CCC(=O)Nc2ccc(Cl)cc2)o1	-87*	1	0	3	-9	23	91*	9	93*
O=c1cc(-c2ccccc2)c2cc(Cl)c(O)c(CN3CCOCC3)c2o1	8	-1	0	-9	4	nt	nt	nt	nt
S=C(Nc1ccc(Cl)c(Cl)c1)NN1CCOCC1	19	-2	-1	6	-8	nt	nt	nt	nt
COc1ccc(S(=O)(=O)NCC(=O)Nc2ccc(F)cc2)cc1	nt	-5	0	1	2	nt	nt	nt	nt
Cc1ccc([N+](=O)[O-])cc1N/C=C1\CCc2ccccc2C1=O	33	0	0	2	i	nt	nt	nt	nt
COc1ccc(CC(=O)Nc2ccc(S(=O)(=O)NCC3CCCO3)cc2)cc1 (stereo not given)	-93*	-1	0	-19	-7	31	99*	-34	100*
Cc1ccc(Cc2cnc(NC(=O)c3ccco3)s2)cc1	-86*	-4	0	17	18	27	97*	?	98*
CN(C)c1ccc(/C=C/c2ccc3ccccc3n2)cc1	0	-4	0	-5	-39	nt	nt	nt	nt
CC(C)CCNC(=O)NC(=O)COc1ncnc2sccc12	-81*	-3	0	-7	14	-6	96*	5	97*
O=C(COC(=O)c1ccc(O)cc1)Nc1cccc(S(=O)(=O)NC2=NCCC2)c1	nt	0	0	-3	-11	nt	nt	nt	nt
CC1(C)CC[C@]2(C(=O)O)CC[C@]3(C)C(=CC[C@@H]4[C@@]5(C)CC[C@H](O)C(C)(C)[C@@H]5CC[C@]43C)[C@@H]2C1	nt	-2	0	1	-20	nt	nt	nt	nt
O=C(c1ccc(O)cc1)c1ccc(C(=O)c2ccc(O)cc2)cc1	6	2	0	4	38	nt	nt	nt	nt
N/C(=N\OC(=O)Cc1ccc(-c2ccccc2)cc1)c1ccccn1	28	4	0	4	-17	nt	nt	nt	nt
COc1ccc(CC(=O)Nc2ccc(S(=O)(=O)Nc3nccs3)cc2)cc1	?	6	0	-6	-1	-2	84*	3	89*
COc1ccc(C(=O)COC(=O)CCn2nnc(-c3cccc(O)c3OC)n2)cc1	49	-1	0	1	7	nt	nt	nt	nt
O=C(/C=C/c1ccccc1)Nn1cnc2ccccc2c1=O	-88*	-3	0	-6	-17	19	98*	-1	99*
CC(Oc1ccccc1)C(=O)Nc1ccc(S(=O)(=O)NCC2CCCO2)cc1 (stereo not given)	?	3	0	-5	11	29	97*	-18	100*
CCC1(c2ccccc2)NC(=O)N(CC(=O)Nc2ccc3c(c2)OCO3)C1=O (stereo not given)	-93*	1	0	9	-7	28	96*	30	97*
CCOC(=O)c1cccc(NC(=O)C(C)N2C(=O)c3ccccc3C2=O)c1 (stereo not given)	-95*	-5	0	-6	0	11	99*	-1	99*
Cc1ccc(S(=O)(=O)Nc2ccc(Nc3ccccc3)cc2)cc1	-97*	4	0	-3	43	67	100*	27	100*
COCCCn1c(SCC(=O)Nc2ccc(NC(C)=O)cc2)nc2sc3c(c2c1=O)CCC3	8	-1	0	-7	-3	nt	nt	nt	nt
CN(C)c1ccc(C=C2C(=O)OC(C)(C)OC2=O)cc1	15	3	0	-1	-3	nt	nt	nt	nt
N#Cc1ccc(Nc2nc(-c3ccc(O)cc3O)cs2)cc1C(F)(F)F	nt	-2	0	41*	5	nt	nt	nt	nt

Assay outcomes as filed in PubChem BioAssay.
